Results from PubChem BioAssay AID2842 (Southern Research Institute, 2010).
Screen size: about 24,000 compounds; about 1,200 (5%) were called active. Inconclusive results (about 2%) are left out. The rule behind the calls is not given here. Only a sample is shown.

assay: Mycobacterium tuberculosis H37Rv growth inhibition, putative kinase inhibitor library, confirmatory dose response (AID 2842);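 note: bacteria incubated one week before Alamar blue readout; 0% = bacteria only wells and 100% = bacteria with high antibiotic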; details: M. tuberculosis H37Rv growth inhibition; CC50: measured here: Vero cell cytotoxicity; inhibition: stronger effect = higher value

Compound	inhibition
COc1ccc(OC)c(-c2nnc(NC(=O)C(C)Sc3ccccc3)s2)c1 (stereo not given)	-0.69% (inactive)
COc1ccc(Nc2nc(N3CCN(c4cccc(Cl)c4)CC3)nc3nccnc23)cc1	9.83% (inactive)
CCN(CC)CCCNc1ncnc2sc3c(c12)CC(C)CC3 (stereo not given)	5.59% (inactive)
COc1cc(C(=O)NC(=S)Nc2cccc3c2C(=O)NC3=O)cc(OC)c1OC	-8.66% (inactive)
Cn1c(=O)c2c(nc(SCCN3CCOCC3)n2Cc2ccccc2)n(C)c1=O	0.8% (inactive)
COc1ccc(C(=O)c2cn(CC(=O)Nc3ccc(F)cc3)c3ccc(F)cc3c2=O)cc1	9.54% (inactive)
CC1(C)Cc2c(sc(NC(=O)/C=C/c3ccccc3)c2C#N)C(C)(C)N1	-4.69% (inactive)
COc1ccc(CC(=O)NCCc2cc3ccc(C)cc3[nH]c2=O)cc1OC	11.1% (inactive)
CC1(C)COc2ccc(NC(=O)Cc3cccs3)cc2NC1=O	6.11% (inactive)
CCS(=O)(=O)c1cccc(C(=O)Nc2sc(C)c(C)c2C(=O)NC)c1	-4.86% (inactive)
CCOC(=O)N1CCN(C(=O)COc2cccc3c2CCN(CC)C3=O)CC1	-2.11% (inactive)
Cn1c(Cn2c(=O)sc3ccccc32)nnc1SCC(=O)Nc1ccc2c(c1)OCO2	-4.61% (inactive)
CC(C)N1CCc2c(sc(NC(=O)c3ccccc3Oc3ccccc3)c2C(N)=O)C1	81.6% (inactive)
COC(=O)c1c(NC(=O)c2ccccc2)sc2c1CC(C)(C)NC2(C)C	16.8% (inactive)
Cc1ccc(NC(=O)CSc2nccn(-c3ccc(F)cc3)c2=O)c(C)c1	-11.8% (inactive)
CNC(=O)C(=O)c1c[nH]c2ccccc12	4.99% (inactive)
CC1CCCCN1c1ncnc(N)c1[N+](=O)[O-] (stereo not given)	1.66% (inactive)
CC1(C)Cc2c(sc(NC(=O)c3cccc(F)c3)c2C#N)C(C)(C)N1	-10.1% (inactive)
Cc1nnc(SCc2ccc([N+](=O)[O-])cc2)n(N)c1=O	1.18% (inactive)
O=C1/C(=C/c2ccc(Br)cc2)Oc2cc(O)ccc21	8.31% (inactive)
COc1ccc(CNc2nc3c(-c4ccc(Cl)cc4)nnn3c3ccccc23)cc1	4.87% (inactive)
O=C(Nc1nc2c(cc3c4c(cccc42)CC3)s1)C(c1ccccc1)c1ccccc1	10.3% (inactive)
Cc1cc(OC(=O)C23CC4CC(CC(C4)C2)C3)c([N+](=O)[O-])c(=O)[nH]1	2.01% (inactive)

Compound	inhibition
C=CCn1c(N(C)C)nc2c1c(=O)[nH]c(=O)n2C	-2.63% (inactive)
CCOc1ccccc1NC(=O)c1oc2ccccc2c1NC(=O)COc1ccccc1	10.5% (inactive)
COc1ccc(Cn2cc(C(=O)c3ccc(Cl)cc3)c(=O)c3cc4c(cc32)OCCO4)cc1	14.9% (inactive)
CCOc1ccc(C(=O)Nc2c3c(nn2C(C)(C)C)CS(=O)C3)cc1 (stereo not given)	6.89% (inactive)
CCCC(=O)Nc1nnc(-c2cccc(C)c2)s1	5.77% (inactive)
COC(=O)c1ccc(NC(=O)CSc2nnc(C)c(=O)n2N)cc1	6.15% (inactive)
Cc1ccc(NC(=O)CSc2nnc(CCC(=O)O)c(=O)[nH]2)cc1C	-8.56% (inactive)
O=c1cnnc(N/N=C/c2ccc(O)cc2O)[nH]1	45.3% (inactive)
O=C1C(=O)N(CCCN2CCOCC2)C(c2cccc(F)c2)/C1=C(\O)c1ccncc1 (stereo not given)	-3.95% (inactive)
CCOc1ccc(N2CC(NC(=O)Nc3cccc(C)n3)CC2=O)cc1 (stereo not given)	8.06% (inactive)
O=S(=O)(Nc1cc(Sc2ncn[nH]2)c(O)c2ccccc12)c1ccc(F)cc1	-6.45% (inactive)
COc1ccccc1NC(=O)CCCN1C(=O)c2cccc3cccc(c23)C1=O	16.8% (inactive)
COc1ccccc1NC(=O)c1oc2ccccc2c1NC(=O)c1ccc(Cl)c([N+](=O)[O-])c1	3.99% (inactive)
COc1ccc(OCC(=O)N/N=C/c2ccccc2O)cc1	-13% (inactive)
O=C(/C=C/c1cccs1)Nc1nncs1	-2.33% (inactive)
COc1cccc2c1OC(c1ccncc1)N1N=C(c3cc(C)ccc3O)CC21 (stereo not given)	0.62% (inactive)
Cc1ccccc1NC(=O)CSc1nnc(Cn2c(=O)sc3ccccc32)n1C	-1.23% (inactive)
COc1ccc(-n2c(=O)[nH]c3c(C(N)=O)nc(-c4ccncc4)nc32)cc1	1.06% (inactive)
CC(C)c1nnc(SCc2c(Cl)ccc(Cl)c2Cl)n1N	-13.8% (inactive)
O=C(Nc1ccc2c(c1)OCO2)c1cnc2n(c1=O)CCS2	0.45% (inactive)
Cc1nnc(NC(=O)CSc2nc3c(c(=O)n2-c2ccccc2)SCC3)s1	-2.21% (inactive)
Cc1oc2c(CN3CCN(C)CC3)c(O)ccc2c(=O)c1-c1nc2ccccc2s1	-15.1% (inactive)
Cc1ccc(CSc2nc3c([nH]2)c(=O)n(C)c(=O)n3C)cc1	6.64% (inactive)

Compound	inhibition
NC(=O)c1oc2ccccc2c1NC(=O)c1ccc(Cl)s1	14.6% (inactive)
Nc1nc(SCC(=O)Nc2ccc(F)cc2F)[nH]c(=O)c1NC(=O)c1ccc(Br)cc1	-9.37% (inactive)
Cc1cc2nnc(SCC(=O)Nc3ccccc3)n2c2ccccc12	0.4% (inactive)
COc1cccc(NC(=O)Nc2nc3c(s2)C(=O)CC(C)(C)C3)c1	8.4% (inactive)
CCN(c1ncnc(N)c1[N+](=O)[O-])C1CCCCC1	5.41% (inactive)
COc1ccc(NC(=O)CSc2nnc3ccc(-c4ccncc4)nn23)cc1	-9.39% (inactive)
O=C(CSc1nnc2[nH]c(=O)ccn12)Nc1ccc([N+](=O)[O-])cc1	-13.1% (inactive)
CN(CCC#N)c1ccc(C=C2C(=O)NC(=S)NC2=O)cc1	5.58% (inactive)
COC(=O)C1=C(C)NC(=O)NC1c1ccc(Cl)cc1 (stereo not given)	1.95% (inactive)
CC(C)CCSc1nc2c(c(=O)[nH]c(=O)n2C)n1CC(O)COc1ccc(Cl)cc1 (stereo not given)	21.4% (inactive)
COc1cccc(N2CC(C)Cn3c2nc2c3c(=O)[nH]c(=O)n2C)c1 (stereo not given)	0.57% (inactive)
CC1Cc2nc(SCc3ccccn3)n(-c3ccc(F)cc3)c(=O)c2S1 (stereo not given)	20% (inactive)
Cc1cccc(-n2ccnc2SCC(=O)Nc2nc3ccccc3s2)c1C	4.43% (inactive)
CCOc1ccc(/C(O)=C2\C(=O)C(=O)N(CCCn3ccnc3)C2c2ccc(F)cc2)cc1Cl (stereo not given)	-17.6% (inactive)
CSc1ccc2nc(Nc3ccc(F)cc3F)sc2c1	8.52% (inactive)
C=CCOC(=O)C1=C(C)Nc2[nH]c(=O)[nH]c(=O)c2C1c1ccc(Cl)c(Cl)c1 (stereo not given)	-6.17% (inactive)
Nc1nc(SCC(=O)N2CCCCCC2)[nH]c(=O)c1NC(=O)c1ccco1	-18.5% (inactive)
O=C(Nc1nc(-c2ccc(Cl)cc2Cl)cs1)c1ccc2c(c1)OCCO2	0.34% (inactive)
CC1=C(C(=O)Nc2ccc(Cl)cc2)C(c2ccccc2Cl)C(C#N)=C(SCC(N)=O)N1 (stereo not given)	71.6% (inactive)
Cc1nc2sc(C(N)=O)c(N)c2c(-c2ccccc2)c1C(=O)Nc1ccccc1	1.79% (inactive)
CCOC(=O)c1cnc2ccc(OCC)cc2c1Nc1cccc(Cl)c1C	-5.22% (inactive)
COc1ccc(-n2c(=O)[nH]cc(C(=O)Nc3ccc4c(c3)OCO4)c2=O)cc1OC	1.59% (inactive)
Cc1ccccc1NC(=O)Cc1csc(NS(=O)(=O)c2ccc(Cl)cc2)n1	-5.2% (inactive)

Compound	inhibition
Cc1ccnc(NC(=O)NC2CC(=O)N(c3ccc(F)cc3)C2)c1 (stereo not given)	11.3% (inactive)
CCOC(=O)c1oc2ccccc2c1NC(=O)c1ccc(F)c(F)c1	3.18% (inactive)
CC1CCc2c(sc(NC(=O)c3ccc4ccccc4c3)c2C#N)C1 (stereo not given)	1.23% (inactive)
CCCCCCCNC(=O)c1c(N)n(/N=C/c2ccco2)c2nc3ccccc3nc12	-9.39% (inactive)
O=C(O)COc1ccccc1/C=C1/SC(=S)N(NC(=O)c2ccco2)C1=O	-1.98% (inactive)
CNC(=O)c1c(NC(=O)CC2SC(=O)NC2=O)sc2c1CCCC2 (stereo not given)	-3.54% (inactive)
Cc1ccc(C(=O)Nc2cc(C)c3c(=O)oc4ccccc4c3n2)cc1[N+](=O)[O-]	-2.97% (inactive)
O=C(CN1N=NC2C(=O)N(c3ccc(Cl)cc3)C(=O)C21)Nc1ccccc1Cl (stereo not given)	0.65% (inactive)
COc1ccc(NC(=O)C2=C(C)Nc3ncnn3C2c2ccc(C#N)cc2)cc1 (stereo not given)	-1.94% (inactive)
COc1ccc(/C(O)=C2\C(=O)C(=O)N(CCCn3ccnc3)C2c2cccc(F)c2)cc1Cl (stereo not given)	-11.8% (inactive)
O=C(CSc1nc2c(c(=O)n1-c1ccc(Cl)cc1)SCC2)Nc1ccc2c(c1)OCO2	-11.7% (inactive)
Cn1c(SCC(=O)N2CCOCC2)nnc1-c1c[nH]c2ccccc12	-12.7% (inactive)
O=C(Nc1nnc(-c2ccc(F)cc2)s1)c1ccccc1	8.84% (inactive)
CCN1CCN(c2nc(Nc3ccc(OC)cc3)c3nccnc3n2)CC1	-0.8% (inactive)
CCc1ccc(NC(=O)CSc2nc(-c3cccs3)nc3c2c(=O)n(C)c(=O)n3C)cc1	-5.83% (inactive)
CCOc1ccc(C(=O)Nc2nnc(C34CC5CC(CC(C5)C3)C4)s2)cc1	9.95% (inactive)
COc1ccc(CCNC(=O)C(=O)NCC(c2ccco2)N2CCc3ccccc32)cc1 (stereo not given)	-2.72% (inactive)
CSc1ccc2nc(Nc3cc(C)ccc3C)sc2c1	13.8% (inactive)
COc1cc(CN2CCNC(=O)C2CC(=O)O)cc(OC)c1 (stereo not given)	-0.59% (inactive)
COCCOC(=O)C1=C(C)NC(=O)NC1c1ccc(OC)cc1 (stereo not given)	-0.33% (inactive)
COC(=O)c1ccc(CSc2nnc3[nH]c(=O)c(C)c(C)n23)o1	-3.33% (inactive)
